The nature of assay [1]: qHTS assay to identify aromatase inhibitors - cell viability counter screen (AID 743084;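 note: cells stimulated with testosterone during compound exposure; nearly all actives have a fitted effect of over 55% in size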; note: potency is the fitted concentration of half-maximal effect). (In general: In qHTS, concentration-response curves come from the screen itself.)
Assay [2] deals with Aryl hydrocarbon receptor (Homo sapiens) (UniProt P35869). Put plainly: qHTS assay to identify small molecule that activate the aryl hydrocarbon receptor (AhR) signaling pathway (AID 743085).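 For activation: HG2L7.5c1 human HepG2 liver cells with stably integrated DRE-driven firefly reporter; series mostly up to about 70 µM.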 Note: nearly all actives have a fitted effect of over 15% in size. Note: potency is the fitted concentration of half-maximal effect. An outline of the steps: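 HepG2 cells (HG2L7.5c1) stably carrying a firefly luciferase reporter driven by 20 dioxin responsive elements were exposed to compound for 24 h at 37C after a 5 h settling period; luminescence rise (ONE-Glo) indicated activation.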
Aryl hydrocarbon receptor (Homo sapiens), sequence (P35869 whole entry, looked up): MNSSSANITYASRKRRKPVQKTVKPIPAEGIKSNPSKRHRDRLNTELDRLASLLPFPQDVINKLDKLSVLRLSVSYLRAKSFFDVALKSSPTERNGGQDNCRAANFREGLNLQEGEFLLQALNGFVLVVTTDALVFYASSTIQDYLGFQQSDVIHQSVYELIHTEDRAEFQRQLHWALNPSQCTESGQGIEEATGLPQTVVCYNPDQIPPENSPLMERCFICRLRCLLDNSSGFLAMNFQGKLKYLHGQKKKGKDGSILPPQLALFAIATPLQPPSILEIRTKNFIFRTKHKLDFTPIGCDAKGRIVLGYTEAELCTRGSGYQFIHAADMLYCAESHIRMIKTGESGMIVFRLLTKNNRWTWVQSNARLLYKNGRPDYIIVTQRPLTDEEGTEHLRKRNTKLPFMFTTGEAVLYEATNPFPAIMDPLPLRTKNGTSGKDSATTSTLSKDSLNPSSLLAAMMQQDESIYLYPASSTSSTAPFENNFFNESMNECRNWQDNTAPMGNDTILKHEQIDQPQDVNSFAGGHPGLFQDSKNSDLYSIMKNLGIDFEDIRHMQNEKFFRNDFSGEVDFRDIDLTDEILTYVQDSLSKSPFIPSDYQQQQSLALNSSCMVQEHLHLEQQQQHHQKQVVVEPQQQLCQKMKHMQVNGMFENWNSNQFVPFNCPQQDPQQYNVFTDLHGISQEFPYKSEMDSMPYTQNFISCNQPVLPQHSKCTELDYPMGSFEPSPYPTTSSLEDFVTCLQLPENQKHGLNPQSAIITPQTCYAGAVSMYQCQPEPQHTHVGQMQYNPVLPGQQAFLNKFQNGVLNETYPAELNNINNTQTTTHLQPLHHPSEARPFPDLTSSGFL

Assay [3] is described as follows: qHTS assay to identify small molecule that activate the aryl hydrocarbon receptor (AhR) signaling pathway - cell viability counter screen (AID 743086).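 Note: HepG2 liver cells carrying the AhR DRE luciferase reporter; series mostly up to about 70 µM; nearly all actives have a fitted effect of over 45% in size.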 An outline of the steps: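 HepG2-AhR-luc (HG2L7.5c1) cells, 4000/well, were preincubated 5 h at 37C, exposed to compound in qHTS format for 24 hr at 37C, then given CellTiter-Fluor for 30 min; viability was read as fluorescence in the reporter wells.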

Assay [4] addresses Peroxisome proliferator-activated receptor gamma (Homo sapiens) (UniProt P37231). In words: qHTS assay to identify small molecule agonists of the peroxisome proliferator-activated receptor gamma (PPARg) signaling pathway (AID 743094; active = well fitted activation curve with a large enough effect in the signal ratio in the repeat runs, not every such curve was filed as active; the % refers to the signal ratio). In outline: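 Agonist activity was taken from a beta-lactamase reporter (FRET substrate, 1 h at room temperature) in HEK293H cells carrying a PPARg UAS-bla construct. Compounds in DMSO were incubated 17 h at 37C after a 5 h cell pre-incubation.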

Assay [5] has the same target. Put plainly: qHTS assay to identify small molecule antagonists of the peroxisome proliferator-activated receptor gamma (PPARg) signaling pathway (AID 743191; calls by dose curve; note: series mostly up to about 63 µM; nearly all actives have a fitted effect of over 30% in size). An outline of the steps: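 GeneBLAzer PPARg UAS-bla HEK293H cells carrying a UAS-driven beta-lactamase reporter were plated at 3000 cells/well, preincubated 5 h at 37C, then given compound for 17 h at 37C; LiveBLAzer B/G FRET substrate was read after 1 h at room temperature.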

A short description of assay [6]: qHTS assay for small molecule agonists of the antioxidant response element (ARE) signaling pathway (AID 743202; active = well fitted activation curve with a large enough effect in the signal ratio in the repeat runs, not every such curve was filed as active; the % refers to the signal ratio). An outline of the steps: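 Following a 16 h, 37 C exposure of reporter HepG2 cells (ARE-driven beta-lactamase, 2,000 cells/well) to compounds, FRET substrate was applied for 2 h at room temperature and fluorescence intensity recorded.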
Assay [7] is described as follows: qHTS assay for small molecule agonists of the antioxidant response element (ARE) signaling pathway - cell viability counter screen (AID 743203; calls by dose curve; note: nearly all actives have a fitted effect of over 55% in size; note: potency is the fitted concentration of half-maximal effect). An outline of the steps:
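Viability counter screen: CellTiter-Glo luminescence, read after 30 min at room temperature, in ARE-bla HepG2 wells. Compound exposure lasted 16 h at 37C/5% CO2, following a 5 h pre-incubation of the cells after plating.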

A short description of assay [8]: qHTS assay for small molecule activators of the heat shock response signaling pathway - cell viability counter screen (AID 743209). Note: nearly all actives have a fitted effect of over 50% in size. Note: potency is the fitted concentration of half-maximal effect. An outline of the steps: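 Cytotoxicity counter screen run in the same wells as the heat-shock bla reporter assay: HeLa HSE-bla cells, 5 h compound exposure at 37 C, viability read by CellTiter-Glo luminescence.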
Assay [9] is described as follows: qHTS assay for small molecule activators of the heat shock response signaling pathway (AID 743210; active = well fitted activation curve with a large enough effect in the signal ratio in the repeat runs, with a control signal flat, not every such curve was filed as active; the % refers to the signal ratio; note: series mostly up to about 63 µM). In outline: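 Heat shock element–beta-lactamase HeLa reporter cells; qHTS with compounds for 5 h at 37 C; detection by FRET substrate fluorescence after 2.5 h at RT.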
Assay [10] in a line: qHTS assay to identify small molecule antagonists of the peroxisome proliferator-activated receptor gamma (PPARg) signaling pathway - cell viability counter screen (AID 743194). Note: nearly all actives have a fitted effect of over 55% in size. In outline: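 PPARg-UAS-bla HEK293H cells were plated, rested 5 h at 37 C, then treated with compounds plus rosiglitazone (50 nM final) for 17 h at 37 C; viability was then read by CellTiter-Glo luminescence after 30 min at room temperature.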

The values below come from PubChem BioAssay (Tox21).

The structures appear in SMILES notation. Where “and” joins values, the source holds several entries; their conditions need not be identical. Equal values may be shown once. Results filed as inconclusive are left out. A structure can be active in one record and inactive in another. Calls of active or inactive are those of the source. Unless noted, calls come from the whole dose curve; as a rule, active = well fitted curve in the direction sought with a large enough effect in the repeat runs; inconclusive = weak or mixed curves; inactive = no such curve, though single readings can be large; an effect the other way counts as inactive or inconclusive.

Peroxisome proliferator-activated receptor gamma (Homo sapiens), sequence (P37231 whole entry, looked up): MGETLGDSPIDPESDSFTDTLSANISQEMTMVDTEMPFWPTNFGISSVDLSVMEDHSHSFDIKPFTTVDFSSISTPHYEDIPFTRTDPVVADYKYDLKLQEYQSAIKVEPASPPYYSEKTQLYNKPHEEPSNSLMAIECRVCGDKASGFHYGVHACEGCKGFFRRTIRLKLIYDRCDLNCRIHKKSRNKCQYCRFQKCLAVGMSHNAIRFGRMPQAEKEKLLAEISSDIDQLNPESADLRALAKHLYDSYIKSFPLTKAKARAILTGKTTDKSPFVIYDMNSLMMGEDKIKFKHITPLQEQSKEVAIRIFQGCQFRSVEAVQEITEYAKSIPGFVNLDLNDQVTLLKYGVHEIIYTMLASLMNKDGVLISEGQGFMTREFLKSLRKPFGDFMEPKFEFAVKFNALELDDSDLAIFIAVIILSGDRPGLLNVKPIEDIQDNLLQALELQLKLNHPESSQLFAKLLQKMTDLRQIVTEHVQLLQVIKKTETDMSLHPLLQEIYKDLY

On to `CCOP(=S)(OCC)Oc1cc(C)nc(C(C)C)n1`, for which the Potency result in assay [1] is “inactive and 27.3 µM (active)”; in assay [2] it was “inactive and 6.86 µM (active)”; in assay [7], “inactive and 54.5 µM (active)”; in assay [8] it was “inactive and 43.6 µM (active)”. In addition, the result in [3] and in assay [4] was inactive. For the same compound, the Potency entry in [5], in assay [6] and in assay [9] was “inactive” throughout.

For the compound `CC(C)c1cccc(C(C)C)c1O`, the Potency result in assay [1], in assay [2], in [5], in assay [6], in assay [7] and in assay [8] was “inactive” throughout. Also, the Potency entry in assay [9] is “inactive”. In addition, the compound was classed as inactive in [3], in [4] and in assay [10].

For the compound `Cc1cc(O)ccc1Cl`, the Potency entry in assay [1], in assay [2], in [5], in assay [6], in assay [7] and in assay [8] was “inactive” in each case. Further, the Potency result in assay [9] is “inactive”. The result in assay [3], in assay [4] and in assay [10] was inactive.

Regarding `O=P1(NCCCl)OCCCN1CCCl` (centres undefined), the Potency result in assay [1], in [2], in assay [5], in assay [6], in assay [7] and in assay [8] was “inactive” in each case. Moreover, in assay [9], the Potency entry was “inactive”. The outcome in assay [3] and in assay [4] was inactive.

On to `N#Cc1cccc(C#N)c1`, for which the Potency entry in assay [1], in [2], in assay [5], in assay [6], in [7] and in [8] was “inactive” each time. In assay [9], the Potency entry was “inactive”. The outcome in assay [3], in [4] and in assay [10] was inactive.

As to `CNC(=O)O/N=C(\SC)C(=O)N(C)C`, the Potency entry in [1], in assay [2], in assay [5], in [6], in assay [7] and in assay [8] was “inactive” each time. For the same compound, the Potency result in assay [9] was “inactive”. Besides, the outcome in [3], in assay [4] and in assay [10] was inactive.

Take `c1ccc2c(c1)CCCC2`: the Potency result in assay [1], in [2], in assay [5], in assay [6], in [7] and in assay [8] was “inactive” in each case. Moreover, the Potency result in assay [9] is “inactive”. In addition, the outcome in [3] and in assay [4] was inactive.

On to `CCNc1nc(Cl)nc(NC(C)C)n1`, for which the Potency entry in assay [1], in [2], in [5], in [6], in [7] and in assay [8] was “inactive” throughout. In [9], the Potency result was “inactive”. For the same compound, the compound was called inactive in [3] and in assay [4].

Consider `COP(=S)(OC)Oc1ccc(SC)c(C)c1`, for which the Potency entry in [1], in assay [5], in assay [6], in assay [7], in assay [8] and in assay [9] was “inactive” throughout. Also, in assay [2], the Potency is 26.6 µM (active) and 30.3 µM (active) and 24.3 µM (active). The compound was called inactive in assay [3] and in [4].

With `Cc1ccc(N)cc1`, the Potency result in assay [1], in assay [5], in assay [6], in [7], in assay [8] and in assay [9] was “inactive” throughout. The Potency in assay [2] was 24.5 µM (active) and inactive and 61.1 µM (active). Besides, the outcome in [3] and in [4] was inactive.

For the compound `CC(=O)C1CCOC1=O` (centres undefined), the Potency entry in [1], in assay [2], in assay [5], in assay [6], in assay [7] and in assay [8] was “inactive” each time. Further, the Potency entry in assay [9] is “inactive”. Besides, the compound was classed as inactive in assay [4] and in assay [10].

Consider `Cl/C=C/Cl`, for which the Potency result in assay [1], in [2], in assay [6], in assay [7], in assay [8] and in assay [9] was “inactive” each time. In addition, the call in [3] and in assay [10] was inactive.

`CNC(=O)Oc1cccc2ccccc12`: the Potency entry in assay [1], in [7], in assay [8] and in assay [9] was “inactive” each time. In addition, the Potency in [2] was 5.31 µM (active) and 54 µM (active) and 27.3 µM (active). The call in [3] and in assay [10] was inactive.

For the compound `O=C(O)COc1ccccc1`, the Potency result in [1], in [2], in assay [5], in [6], in [7] and in assay [8] was “inactive” each time. The Potency entry in assay [9] is “inactive”. For the same compound, the compound was called inactive in assay [4] and in assay [10].

With `O=S(=O)(O)OOS(=O)(=O)O`, the Potency result in assay [1], in [2], in [5], in assay [6], in [7] and in [8] was “inactive” in each case. In assay [9], the Potency entry is “inactive”. The compound was called inactive in assay [4] and in assay [10].

Regarding `CNC(=O)O/N=C/C(C)(C)S(C)(=O)=O`, the Potency entry in [1], in assay [2], in [5], in [6], in assay [7] and in assay [8] was “inactive” in each case. Besides, in assay [9], the Potency entry was “inactive”. The compound was classed as inactive in assay [4] and in assay [10].

On to `CC12CC1(C)C(=O)N(c1cc(Cl)cc(Cl)c1)C2=O` (centres undefined), for which the Potency result in assay [1], in [7], in assay [8] and in assay [9] was “inactive” throughout. Also, the Potency in [2] is 27.2 µM (active) and inactive. Further, the call in assay [3] and in [4] was inactive.

As for `Clc1cnc(Oc2ccc(Oc3ncc(Cl)cc3Cl)cc2)c(Cl)c1`, the Potency result in assay [1], in assay [2], in assay [7], in assay [8] and in assay [9] was “inactive” each time. The outcome in assay [3], in [4] and in assay [10] was inactive.

With `N#CN=C(N)N`, the Potency result in assay [1], in [2], in assay [5], in assay [6], in [7] and in assay [8] was “inactive” in each case. In addition, the Potency entry in [9] was “inactive”. For the same compound, the outcome in [3] and in assay [4] was inactive.

Consider `CC[N+](=O)[O-]`, for which the Potency result in assay [1], in assay [2], in [6], in [7], in [8] and in [9] was “inactive” in each case. In addition, the call in [3] and in assay [4] was inactive.

`O=C(O)c1cc(Oc2ccc(C(F)(F)F)cc2Cl)ccc1[N+](=O)[O-]`: the Potency result in assay [1], in assay [2], in assay [5], in assay [6], in [7] and in assay [8] was “inactive” throughout. In assay [9], the Potency entry was “inactive”. Also, the call in assay [4] was inactive.

In the case of `ClC(Cl)c1ccccc1`, the Potency entry in assay [1], in assay [2], in [5], in assay [6], in [7] and in [8] was “inactive” throughout. Also, the Potency entry in assay [9] is “inactive”. Besides, the compound was classed as inactive in assay [4] and in [10].
